Laboratory results: PubChem BioAssay (NCI)
This is part of a sample that, as a whole, favours compounds with a hit. Of some 83,000 tested, about 20% had one in any assay.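 Percent growth is the endpoint: 0 to 100 indicates growth inhibition (40 means 60% inhibition), 0 means no net growth, and negative values indicate cell death.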 The source made the active and inactive calls. Rule for the calls: active = growth percent below 10; inactive = the rest.

Test system: HL-60(TB) leukemia
Assay: NCI-60 one-dose screen, 48 h (100 = growth as untreated, 0 = no growth, -100 = all killed)
Details: 10 µM unless noted

| SMILES | growth |
| --- | --- |
| O=C(NNc1nc2cc(F)ccc2n2cncc12)c1cnccn1 | 10.8% (inactive) |
| C#C[C@]1(O)CC[C@H]2[C@@H]3CC=C4c5sc(C6CC6)nc5CC[C@]4(C)[C@H]3CC[C@@]21C | 58.8% (inactive) |
| CC(C)(C)Nc1nc2c(OCCc3ccccc3)cccn2c1-c1ccc(Cl)cc1 | -27.8% (active) |
| CC1CCc2c(sc3nc(SCC(=O)N/N=C/c4ccc(Cl)cc4)n(-c4ccccc4)c(=O)c23)C1 (configuration not stated) | 107% (inactive) |
| NC(N)=Nc1ccc(Oc2cccc(Nc3ccc(Cl)c(C(F)(F)F)c3)c2)cn1 | -68% (active) |
| CC1(C)CC[C@]2(CN)CC[C@]3(C)C(=CC[C@@H]4[C@@]5(C)CCCNC(C)(C)[C@@H]5CC[C@]43C)[C@H]2C1 | 87% (inactive) |
| CCOC(=O)Nc1cccc(-n2cnc3cc(-c4ccc(O)cc4)ccc32)c1 | 2.92% (active) |
| CCOP(=O)(OCC)OC[C@]12CCC(C)(C)CC1C1=CC[C@@H]3[C@@]4(C)CCCNC(C)(C)[C@@H]4CC[C@@]3(C)[C@]1(C)CC2 (some centres not stated) | 34.7% (inactive) |
| C=C(C)[C@@H]1CC[C@]2(C(=O)N3CCN(C)CC3)CC[C@]3(C)[C@H](CC[C@@H]4[C@@]5(C)CC[C@H](OP(=O)(OCC)OCC)C(C)(C)[C@@H]5CC[C@]43C)[C@@H]12 | 42.2% (inactive) |
| CC1CC(=O)C2=C(C1)Nc1ccc(Br)cc1CC2c1c[nH]c2ccc(Br)cc12 (configuration not stated) | 21.2% (inactive) |
| Clc1ccc2[nH]cc(-c3cncn3CCc3ccc4c(c3)OCO4)c2c1 | 52.1% (inactive) |
| COc1ccc(CCOc2cc3c(cc2OC)CCN(C(=O)NCc2cocn2)C3c2ccc(C)cc2C)cc1 (configuration not stated) | 5.9% (active) |
| CC1(C)[C@@H](O)CC[C@]2(C)[C@H]3CC[C@@H]4[C@H]5[C@H](C(=O)/C=C\c6ccccn6)CC[C@]5(O)CC[C@@]4(C)[C@]3(C)CC[C@@H]12 | -24.5% (active) |
| N#Cc1cn(Cc2ccc(Cl)cc2Cl)c(C(=O)c2ccc(Br)cc2)c1N | 96.6% (inactive) |
| CCOC(=O)c1c(NC(=O)c2ccc(C(F)(F)F)cc2)sc2c3c(ccc12)OCN(C)C3 | -27.6% (active) |
| COc1ccc(/C=C/C(=O)c2cccc(NC(=O)CSc3nc4ccccc4c(=O)n3-c3ccccc3)c2)cc1OC | 98.9% (inactive) |
| COc1ccc(/C=C(/C)c2ccc3ccc(OC)cc3[o+]2)c(O)c1 | 44% (inactive) |
| Brc1ccc2[nH]cc(-c3nn4cc(-c5nccs5)nc4s3)c2c1 | 59.1% (inactive) |
| O=C(Nc1ccc(-c2nc(-c3cccc(O)c3)c(-c3ccnc(Br)c3)[nH]2)cc1)c1ccccc1 | -53.1% (active) |
| CSCCC(C(=O)O)N1C(=O)/C(=C/c2ccc(O)c(O)c2)SC1=S (configuration not stated) | 103% (inactive) |
| COc1cc(C(=O)c2cc(C(C)=O)c3c(C)cccn23)cc(OC)c1OC | 88.9% (inactive) |
| CN(C)CCCOc1c2ccccc2nc2c1oc1ccc(Cl)cc12 | 9.14% (active) |
| COc1cc(-c2nn(C(C)(C)C)cc2-c2ccnc(NCCCNS(=O)(=O)c3ccc(Cl)cc3)n2)ccc1Cl | 64.9% (inactive) |
| Cc1c(NC(=O)CSc2nc3sc4c(c3c(=O)n2-c2ccc(Cl)cc2)CCCC4)c(=O)n(-c2ccccc2)n1C | 80% (inactive) |
| O=C(Oc1ccc2ccc(=O)oc2c1)c1ccc(Cl)cc1 | 106% (inactive) |
| CC1(COc2ccc3ncc(C#Cc4cncc(C(=O)Nc5cc(C(C)(C)C)on5)c4)n3n2)COC1 | 23% (inactive) |
| O=C(c1cccc(F)c1)n1ccc2cc(NC(=S)Nc3cccnc3)ccc21 | 85.8% (inactive) |
